Counter-ions that a name gives are not always drawn. ± gives the standard deviation of the averaged measurements.

This test relates to Toxoplasma gondii RH (in HFF). Put plainly: parasite growth relative to the screen mean (all compounds = 100%); higher = less inhibition of parasite growth. The settings on record: 5 µM; 72 h; oxygen 21 %. Summed up: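 Confluent human foreskin fibroblasts in 96-well plates received library compounds by pin transfer at 5 µM final, taken from 10 mM DMSO stocks. Within 2 h the cells were infected with RH β-Gal–GFP Toxoplasma at MOI 1:5 and cultured 72 h at 21% O2. A CPRG β-Gal assay read against in-plate standard curves gave parasite number, and growth is stated relative to the screen mean, where all compounds = 100%, averaged across two screens.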
With `Clc1ccc(CCCOCCCN2CCCCC2)cc1`, the parasite growth came to 45.7 ± 21%.

Turning to `O=c1[nH]c2cc(Cl)ccc2c(O)c1-c1cccc(Oc2ccccc2)c1`, the parasite growth stood at 103 ± 19%.

The compound `CCCN(CC1CC1)c1nc(C)nc(Nc2c(Cl)cc(Cl)cc2Cl)c1Cl` displayed a parasite growth of 116 ± 14%.

`COc1ccc([C@@H]2CNC(=O)C2)cc1OC1CCCC1` [(R)-(-)-Rolipram] came in with a parasite growth of 106 ± 6%.

`CCC(=O)OCN1C(=O)C=CC1=O` gave a parasite growth of 124 ± 12%.

The compound `COc1ccc(CN(CCN(C)C)c2ccccn2)cc1` [Mepyramine maleate] showed a parasite growth of 115 ± 5.5%.

In turn, `Cc1ccc(O)c(N=Nc2ccccc2)n1` had a parasite growth of 92.5 ± 68%.

As for `Cc1nc2c(OCc3ccccc3)cccn2c1CC#N`, the parasite growth came to 153 ± 7.3%.

`Nc1ncnc2c1ncn2C1CCCO1` (stereo not drawn) came in with a parasite growth of 70.4 ± 16%.

In turn, `O=[N+]([O-])c1cccc2cn[nH]c12` [7-Nitroindazole] returned a parasite growth of 124.7 ± 0.72%.

Take `CCCCCS(=O)(=O)CCCCCCCCCCn1c(-c2ccc(O)cc2)c(C)c2cc(O)ccc21`: the parasite growth is 132 ± 30%.

As for `CC(C)NCC(O)COc1cccc2[nH]ccc12` (stereo not drawn) [Pindolol], the parasite growth turned out to be 148 ± 24%.

For the compound `NCCNC(=O)c1ccc(Cl)cn1` [Lazabemide hydrochloride], the parasite growth is 109 ± 28%.

With `C[C@]12CC[C@@H]3c4ccc(O)cc4C[C@@H](CCCCCCCCC[S+]([O-])CCCC(F)(F)C(F)(F)F)[C@H]3[C@@H]1CC[C@@H]2O` (stereo partly drawn), the parasite growth came out at 43.7 ± 11%.

Regarding `CCC(NC(C)C)C(O)c1ccc(O)c2[nH]c(=O)ccc12` (stereo not drawn) [Procaterol hydrochloride], the parasite growth worked out at 132 ± 21%.

For `COc1ccc(Cl)cc1C(=O)NCCc1ccc(S(=O)(=O)NC(=O)NC2CCCCC2)cc1` [Glibenclamide], the parasite growth stood at 96.4 ± 24%.

The compound `Cc1nn(C)c2nc(NNC(=O)Nc3cc(Cl)nc(Cl)c3)cc(C(C)C)c12` had a parasite growth of 97.4 ± 3%.

As for `NS(=O)(=O)c1cccc2c1c([N+](=O)[O-])cc1nc(O)c(O)nc12` [NBQX disodium salt], the parasite growth was 112 ± 14%.

For `CC1(C)CC(=O)C(C2C3=C(CC(C)(C)CC3=O)Oc3ccccc32)C(=O)C1` (stereo not drawn), the parasite growth came out at 127 ± 18%.

Take `Cc1cc2nc3c(=O)[nH]c(=O)nc-3n(C)c2cc1C=O`: the parasite growth turned out to be 22.6 ± 1.9%.

`FC(F)(F)c1cccc(-c2noc(-c3cc(-c4ccccc4)c(C(F)(F)F)s3)n2)c1`: the parasite growth came out at 109 ± 44%.

In turn, `COC(=O)[C@H](NC(=O)c1cc(-c2ccccc2)nc2ccccc12)c1ccccc1` had a parasite growth of 112.7 ± 0.18%.

Take `CC(C)NC[C@@H](O)COc1cccc2ccccc12` [(R)-(+)-Propranolol hydrochloride]: the parasite growth turned out to be 87.15 ± 0.86%.

Take `COc1ccc2c(c1)c(CC(=O)N1CCOCC1)c(C)n2C(=O)c1ccc(Cl)cc1`: the parasite growth is 133 ± 23%.

Compound `N#C/C(=C\c1ccc(O)c(O)c1)C(=O)NCc1ccccc1` came in with a parasite growth of 148 ± 13%.

On to `CCCc1c(OCC(O)COc2ccc3c(=O)cc(C(=O)O)oc3c2CCC)ccc(C(C)=O)c1O` (stereo not drawn), for which the parasite growth was found to be 96.9 ± 7.1%.

In the case of `COc1ccc2c(c1OC)C(=O)O[C@@H]2[C@H]1c2c(cc3c(c2OC)OCO3)CCN1C` [Noscapine hydrochloride], the parasite growth came out at 129 ± 27%.

`COc1cc(CNC(=O)CCCC/C=C/C(C)C)ccc1O` [(E)-Capsaicin] registered a parasite growth of 135 ± 14%.

Regarding `N#Cc1ccc(NCCNCC(=O)N2CCC[C@H]2C#N)nc1` [NVP DPP 728 dihydrochloride], the parasite growth was found to be 81.5 ± 3.9%.

`CCN1CCC[C@H]1CNC(=O)c1c(OC)ccc(Br)c1OC` [Remoxipride hydrochloride] came in with a parasite growth of 113 ± 3.8%.

`CN1CCN2c3ccccc3Cc3ccccc3C2C1` (stereo not drawn) [Mianserin hydrochloride] showed a parasite growth of 154 ± 39%.

Compound `O=C(Nc1ccccc1)N[C@@H]1C[C@@H](C(=O)O)Nc2cc(Cl)cc(Cl)c21` displayed a parasite growth of 104 ± 3.9%.

For `CCn1ccnc1CC1COc2ccccc2O1` (stereo not drawn) [Imiloxan hydrochloride], the parasite growth worked out at 120 ± 7%.

Regarding `CN1[C@@H]2CC[C@H]1C[C@@H](OC(=O)c1c[nH]c3ccccc13)C2` [Tropisetron hydrochloride], the parasite growth was 106 ± 3.1%.

`N=C(N)NC(=O)c1nc(Cl)c(N)nc1N` [Amiloride hydrochloride]: the parasite growth is 102 ± 30%.

Turning to `CCOC(=O)c1ncn2c1CN(C)C(=O)c1cc(F)ccc1-2` [Flumazenil], the parasite growth was 84.5 ± 15%.

With `NC(=O)CCCCn1ccc(NC(N)=NCC(F)(F)F)n1`, the parasite growth was 95.1 ± 10%.

`COc1cc2c(cc1O)CC[C@@H]1[C@@H]2CC[C@]2(C)[C@@H](O)CC[C@@H]12` [2-Methoxyestradiol]: the parasite growth is 174 ± 46%.

The values are drawn from the supplement of paper PMC4894684.
